Experimental data as given in ChEMBL document CHEMBL1961873, “Compounds: GSK PKIS; Assays: Nanosyn kinase panel” (2012).

Columns and labels:
[1] = target: Dual specificity protein kinase CLK3 (Homo sapiens) (UniProt P49761); conditions: at 1 µM;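 also: each value is the mean inhibition of CLK3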
[2] = target: Dual specificity tyrosine-phosphorylation-regulated kinase 1A (Homo sapiens) (UniProt Q13627); conditions: at 0.1 µM
[3] = target: Dual specificity tyrosine-phosphorylation-regulated kinase 1A (Homo sapiens) (UniProt Q13627); conditions: at 1 µM
[4] = target: Dual specificity tyrosine-phosphorylation-regulated kinase 1B (Homo sapiens) (UniProt Q9Y463); conditions: at 0.1 µM
Dual specificity tyrosine-phosphorylation-regulated kinase 1B (Homo sapiens), sequence (Q9Y463 whole entry, looked up): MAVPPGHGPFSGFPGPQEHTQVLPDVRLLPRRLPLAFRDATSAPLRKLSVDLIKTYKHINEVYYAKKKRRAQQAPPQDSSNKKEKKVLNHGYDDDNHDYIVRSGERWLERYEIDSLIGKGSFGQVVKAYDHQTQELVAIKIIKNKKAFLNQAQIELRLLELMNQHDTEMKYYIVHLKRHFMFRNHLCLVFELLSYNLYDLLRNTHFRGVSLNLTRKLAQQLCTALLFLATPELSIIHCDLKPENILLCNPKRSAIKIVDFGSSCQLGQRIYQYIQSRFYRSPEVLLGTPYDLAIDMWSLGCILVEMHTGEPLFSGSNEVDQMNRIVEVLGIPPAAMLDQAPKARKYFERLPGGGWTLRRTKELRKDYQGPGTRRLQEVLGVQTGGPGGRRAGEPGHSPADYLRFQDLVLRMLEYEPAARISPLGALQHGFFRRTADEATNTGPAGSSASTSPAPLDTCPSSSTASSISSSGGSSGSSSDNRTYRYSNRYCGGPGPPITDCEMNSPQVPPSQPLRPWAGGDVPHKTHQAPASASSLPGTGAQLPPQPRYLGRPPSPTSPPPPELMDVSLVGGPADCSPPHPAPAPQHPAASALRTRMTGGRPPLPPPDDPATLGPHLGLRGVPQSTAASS

[5] = target: Dual specificity tyrosine-phosphorylation-regulated kinase 1B (Homo sapiens) (UniProt Q9Y463); conditions: at 1 µM
[6] = target: T1, Dual specificity tyrosine-phosphorylation-regulated kinase 2 (Homo sapiens) (UniProt Q92630); conditions: at 0.1 µM
T1 sequence (whole entry): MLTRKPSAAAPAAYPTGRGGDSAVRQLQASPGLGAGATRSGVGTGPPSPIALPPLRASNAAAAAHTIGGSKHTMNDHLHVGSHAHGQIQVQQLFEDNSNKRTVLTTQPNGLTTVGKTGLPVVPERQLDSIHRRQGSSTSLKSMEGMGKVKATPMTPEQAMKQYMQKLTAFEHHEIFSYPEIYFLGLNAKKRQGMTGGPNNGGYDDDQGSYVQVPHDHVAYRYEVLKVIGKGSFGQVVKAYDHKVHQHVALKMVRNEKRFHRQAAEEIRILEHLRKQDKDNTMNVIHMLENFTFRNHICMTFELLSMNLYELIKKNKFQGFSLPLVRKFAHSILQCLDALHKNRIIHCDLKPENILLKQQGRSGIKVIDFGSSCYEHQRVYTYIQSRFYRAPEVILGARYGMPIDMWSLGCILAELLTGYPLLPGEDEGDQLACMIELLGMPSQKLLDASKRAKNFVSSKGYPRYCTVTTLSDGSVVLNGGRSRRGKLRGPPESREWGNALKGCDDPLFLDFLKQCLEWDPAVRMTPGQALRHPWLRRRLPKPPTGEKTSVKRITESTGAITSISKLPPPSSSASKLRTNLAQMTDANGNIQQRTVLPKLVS

[7] = target: T1, Dual specificity tyrosine-phosphorylation-regulated kinase 2 (Homo sapiens); conditions: at 1 µM
[8] = target: Glycogen synthase kinase-3 alpha (Homo sapiens) (UniProt P49840); conditions: at 0.1 µM
Glycogen synthase kinase-3 alpha (Homo sapiens), sequence (P49840 2-483 limits assumed): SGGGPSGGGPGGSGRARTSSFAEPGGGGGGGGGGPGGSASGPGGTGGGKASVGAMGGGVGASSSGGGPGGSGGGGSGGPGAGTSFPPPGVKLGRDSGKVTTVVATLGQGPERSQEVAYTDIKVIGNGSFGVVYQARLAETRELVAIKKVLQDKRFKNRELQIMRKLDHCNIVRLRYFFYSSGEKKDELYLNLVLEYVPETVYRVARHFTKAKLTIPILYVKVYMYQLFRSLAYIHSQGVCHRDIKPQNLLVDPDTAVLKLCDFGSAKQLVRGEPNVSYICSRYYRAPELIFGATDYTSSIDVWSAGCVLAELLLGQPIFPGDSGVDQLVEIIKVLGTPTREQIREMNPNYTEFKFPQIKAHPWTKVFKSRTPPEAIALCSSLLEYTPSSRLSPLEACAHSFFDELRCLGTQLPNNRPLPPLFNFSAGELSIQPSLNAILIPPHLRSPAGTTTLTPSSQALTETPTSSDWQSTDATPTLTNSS

[9] = target: Glycogen synthase kinase-3 alpha (Homo sapiens) (UniProt P49840); conditions: at 1 µM
[10] = target: Glycogen synthase kinase-3 beta (Homo sapiens) (UniProt P49841); conditions: at 0.1 µM
Glycogen synthase kinase-3 beta (Homo sapiens), sequence (P49841 whole entry, looked up): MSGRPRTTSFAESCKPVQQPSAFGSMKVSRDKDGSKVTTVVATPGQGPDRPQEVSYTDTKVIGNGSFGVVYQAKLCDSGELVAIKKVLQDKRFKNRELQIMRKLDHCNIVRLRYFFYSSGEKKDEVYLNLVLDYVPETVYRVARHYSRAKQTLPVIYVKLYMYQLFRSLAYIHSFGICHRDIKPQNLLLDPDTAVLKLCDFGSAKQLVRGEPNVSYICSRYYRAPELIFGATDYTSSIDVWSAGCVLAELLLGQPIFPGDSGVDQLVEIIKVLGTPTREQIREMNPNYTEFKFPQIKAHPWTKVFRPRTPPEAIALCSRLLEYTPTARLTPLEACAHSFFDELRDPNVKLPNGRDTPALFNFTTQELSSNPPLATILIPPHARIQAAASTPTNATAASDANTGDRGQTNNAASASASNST

[11] = target: Glycogen synthase kinase-3 beta (Homo sapiens) (UniProt P49841); conditions: at 1 µM
[12] = target: Homeodomain-interacting protein kinase 1 (Homo sapiens) (UniProt Q86Z02); conditions: at 0.1 µM
Homeodomain-interacting protein kinase 1 (Homo sapiens), sequence (Q86Z02 whole entry, looked up): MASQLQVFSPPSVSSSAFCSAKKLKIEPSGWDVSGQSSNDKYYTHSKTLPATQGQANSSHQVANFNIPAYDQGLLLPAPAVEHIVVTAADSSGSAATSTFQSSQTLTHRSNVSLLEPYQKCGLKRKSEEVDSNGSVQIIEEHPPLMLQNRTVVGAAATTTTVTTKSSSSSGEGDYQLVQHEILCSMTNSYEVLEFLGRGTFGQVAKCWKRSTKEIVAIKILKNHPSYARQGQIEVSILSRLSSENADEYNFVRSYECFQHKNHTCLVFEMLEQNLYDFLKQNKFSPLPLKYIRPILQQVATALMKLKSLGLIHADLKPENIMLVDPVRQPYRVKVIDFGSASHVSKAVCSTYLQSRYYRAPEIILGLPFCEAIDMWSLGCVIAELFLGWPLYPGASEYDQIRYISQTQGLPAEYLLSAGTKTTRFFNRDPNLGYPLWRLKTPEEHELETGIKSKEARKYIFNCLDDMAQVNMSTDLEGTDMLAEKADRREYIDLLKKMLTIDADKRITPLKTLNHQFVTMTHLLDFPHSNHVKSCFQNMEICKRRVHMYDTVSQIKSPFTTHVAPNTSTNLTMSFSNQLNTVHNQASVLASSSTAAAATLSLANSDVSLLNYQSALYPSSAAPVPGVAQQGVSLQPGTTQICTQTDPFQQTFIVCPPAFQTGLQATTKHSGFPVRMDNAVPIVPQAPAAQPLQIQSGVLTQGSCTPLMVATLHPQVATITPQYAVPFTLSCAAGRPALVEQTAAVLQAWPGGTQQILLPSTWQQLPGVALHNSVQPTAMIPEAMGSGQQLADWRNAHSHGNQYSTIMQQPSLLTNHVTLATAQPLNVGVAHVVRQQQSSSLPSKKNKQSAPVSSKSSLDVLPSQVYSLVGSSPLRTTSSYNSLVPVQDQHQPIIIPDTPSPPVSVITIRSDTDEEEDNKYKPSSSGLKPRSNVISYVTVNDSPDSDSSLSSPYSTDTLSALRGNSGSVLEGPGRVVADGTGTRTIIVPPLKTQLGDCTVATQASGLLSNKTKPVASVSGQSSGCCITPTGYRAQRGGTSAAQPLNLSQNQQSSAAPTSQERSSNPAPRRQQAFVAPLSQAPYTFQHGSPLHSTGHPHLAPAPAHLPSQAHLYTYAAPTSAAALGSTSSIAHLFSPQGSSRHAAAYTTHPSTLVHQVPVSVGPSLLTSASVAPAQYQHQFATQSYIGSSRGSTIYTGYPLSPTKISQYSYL

[13] = target: Homeodomain-interacting protein kinase 1 (Homo sapiens) (UniProt Q86Z02); conditions: at 1 µM
[14] = target: T2, Homeodomain-interacting protein kinase 4 (Homo sapiens) (UniProt Q8NE63); conditions: at 0.1 µM
T2 sequence (whole entry): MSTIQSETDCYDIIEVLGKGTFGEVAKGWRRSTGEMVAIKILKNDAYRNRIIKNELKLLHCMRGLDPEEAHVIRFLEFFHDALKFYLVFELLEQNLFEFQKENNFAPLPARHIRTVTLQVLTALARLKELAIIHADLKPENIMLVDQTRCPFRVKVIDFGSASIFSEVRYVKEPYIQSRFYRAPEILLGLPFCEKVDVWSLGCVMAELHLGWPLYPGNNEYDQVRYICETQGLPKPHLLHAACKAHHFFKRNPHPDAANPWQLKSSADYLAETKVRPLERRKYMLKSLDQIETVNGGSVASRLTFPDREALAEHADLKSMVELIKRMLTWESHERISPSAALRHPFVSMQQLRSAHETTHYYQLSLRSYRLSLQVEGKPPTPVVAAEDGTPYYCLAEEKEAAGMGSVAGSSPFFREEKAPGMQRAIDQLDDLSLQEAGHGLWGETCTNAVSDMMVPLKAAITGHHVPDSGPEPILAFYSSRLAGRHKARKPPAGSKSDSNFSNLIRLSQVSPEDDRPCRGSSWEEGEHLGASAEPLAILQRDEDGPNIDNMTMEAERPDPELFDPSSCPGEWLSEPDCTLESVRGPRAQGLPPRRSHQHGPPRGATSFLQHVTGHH

[15] = target: T2, Homeodomain-interacting protein kinase 4 (Homo sapiens); conditions: at 1 µM
[16] = target: Mitogen-activated protein kinase 9 (Homo sapiens) (UniProt P45984); conditions: at 0.1 µM
Mitogen-activated protein kinase 9 (Homo sapiens), sequence (P45984 whole entry, looked up): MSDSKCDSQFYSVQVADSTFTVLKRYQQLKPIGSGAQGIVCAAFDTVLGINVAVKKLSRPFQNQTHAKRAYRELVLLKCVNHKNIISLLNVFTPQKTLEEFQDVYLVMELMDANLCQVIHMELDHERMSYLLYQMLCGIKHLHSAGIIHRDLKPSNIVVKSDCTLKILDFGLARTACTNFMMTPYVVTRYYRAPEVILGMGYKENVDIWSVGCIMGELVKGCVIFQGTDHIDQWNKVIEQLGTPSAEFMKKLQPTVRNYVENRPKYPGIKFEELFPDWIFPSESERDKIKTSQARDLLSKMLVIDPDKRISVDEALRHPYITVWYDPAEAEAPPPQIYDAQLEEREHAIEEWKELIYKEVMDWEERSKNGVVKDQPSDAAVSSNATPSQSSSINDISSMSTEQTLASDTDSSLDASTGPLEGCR

[17] = target: Mitogen-activated protein kinase 9 (Homo sapiens) (UniProt P45984); conditions: at 1 µM
[18] = target: Mitogen-activated protein kinase 1 (Homo sapiens) (UniProt P28482); conditions: at 0.1 µM
Mitogen-activated protein kinase 1 (Homo sapiens), sequence (P28482 whole entry): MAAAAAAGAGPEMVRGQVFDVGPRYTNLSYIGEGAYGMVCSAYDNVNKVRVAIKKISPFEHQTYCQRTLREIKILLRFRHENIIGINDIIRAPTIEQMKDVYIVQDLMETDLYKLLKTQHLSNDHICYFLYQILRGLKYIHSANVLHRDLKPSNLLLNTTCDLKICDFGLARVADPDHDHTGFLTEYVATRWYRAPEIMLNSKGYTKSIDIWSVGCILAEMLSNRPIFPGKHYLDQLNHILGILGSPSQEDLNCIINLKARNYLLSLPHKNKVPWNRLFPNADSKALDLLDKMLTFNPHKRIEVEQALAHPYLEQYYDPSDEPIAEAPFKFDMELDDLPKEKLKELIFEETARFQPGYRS

[19] = target: Mitogen-activated protein kinase 1 (Homo sapiens) (UniProt P28482); conditions: at 1 µM
[20] = target: Mitogen-activated protein kinase 3 (Homo sapiens) (UniProt P27361); conditions: at 0.1 µM;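 also: each value is a mean inhibition figure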
Mitogen-activated protein kinase 3 (Homo sapiens), sequence (P27361 whole entry): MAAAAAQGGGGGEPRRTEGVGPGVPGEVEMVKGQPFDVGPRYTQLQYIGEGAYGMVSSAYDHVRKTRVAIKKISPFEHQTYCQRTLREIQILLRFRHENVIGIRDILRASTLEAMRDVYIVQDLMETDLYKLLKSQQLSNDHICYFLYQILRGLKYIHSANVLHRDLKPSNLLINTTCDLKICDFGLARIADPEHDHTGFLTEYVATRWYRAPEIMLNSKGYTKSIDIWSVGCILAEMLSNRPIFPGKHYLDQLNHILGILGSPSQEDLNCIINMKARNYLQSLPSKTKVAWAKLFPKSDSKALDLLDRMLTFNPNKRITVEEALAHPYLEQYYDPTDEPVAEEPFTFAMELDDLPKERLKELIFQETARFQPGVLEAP

Dual specificity protein kinase CLK3 (Homo sapiens), sequence (P49761 whole entry, looked up): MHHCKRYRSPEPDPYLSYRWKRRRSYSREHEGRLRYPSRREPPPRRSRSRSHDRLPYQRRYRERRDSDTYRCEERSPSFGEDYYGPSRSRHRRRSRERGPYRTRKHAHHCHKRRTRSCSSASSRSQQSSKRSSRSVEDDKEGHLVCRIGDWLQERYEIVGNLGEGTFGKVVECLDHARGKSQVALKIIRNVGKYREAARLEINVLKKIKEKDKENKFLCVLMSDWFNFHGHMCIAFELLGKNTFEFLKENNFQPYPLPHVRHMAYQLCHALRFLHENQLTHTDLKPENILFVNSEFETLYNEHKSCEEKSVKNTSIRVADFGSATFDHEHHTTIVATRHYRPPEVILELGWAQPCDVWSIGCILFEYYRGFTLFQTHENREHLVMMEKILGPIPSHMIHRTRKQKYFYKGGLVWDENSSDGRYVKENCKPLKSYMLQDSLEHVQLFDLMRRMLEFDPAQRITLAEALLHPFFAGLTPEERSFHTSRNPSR

Row | SMILES | inhibition [1] | inhibition [2] | inhibition [3] | inhibition [4] | inhibition [5] | inhibition [6] | inhibition [7] | inhibition [8] | inhibition [9] | inhibition [10] | inhibition [11] | inhibition [12] | inhibition [13] | inhibition [14] | inhibition [15] | inhibition [16] | inhibition [17] | inhibition [18] | inhibition [19] | inhibition [20]
1 | COC(=O)c1sc(-n2cnc3cc(OC)c(OC)cc32)cc1OCc1ccccc1C(F)(F)F | 0.53% | 1.62% | 3.44% | -1.47% | -1.98% | 3.48% | 4.12% | 1.51% | 4.48% | -0.28% | 3.49% | -2.18% | -0.46% | -0.74% | 1.47% | 3.59% | 6.58% | 4.72% | 5.29% | 3.25%
2 | CCNC(=O)O[C@H]1CN[C@H](C#Cc2cc3ncnc(Nc4ccc(OCc5cccc(F)c5)c(Cl)c4)c3s2)C1 | 2.52% | 1.66% | 3.98% | 0.74% | 1.59% | 3.13% | 5.14% | 3.4% | 9.61% | 2.01% | 8.04% | 2.47% | 5.41% | 2.15% | 0.62% | 1.6% | 4.37% | 1.5% | 2.66% | 0.46%
3 | CCn1cc(-c2ccnc3[nH]ccc23)c(-c2cccc(NC(=O)Nc3ccc(OCc4ccccc4)cc3)c2)n1 | -1.48% | -3.22% | -2.65% | -1.6% | -0.5% | -0.82% | -4.73% | 2.29% | 3.64% | 1.77% | 3.94% | -3.5% | -1.09% | -1.8% | -0.81% | 0.84% | 1.92% | 1.51% | 0.25% | 1.98%
4 | CC1=C(C(=O)Nc2cc(Cl)c3[nH]ncc3c2)C(c2ccc(C(F)(F)F)cc2)CC(=O)N1 (stereo not given) | 1.64% | 1.66% | 2.44% | -1.21% | -0.06% | 2.57% | 2.68% | 0.24% | -1.53% | 0.14% | 2.19% | -0.91% | -0.78% | -0.54% | 2.16% | 3.86% | 2.16% | 7.37% | 35.4% | 6.64%
5 | Cc1cccc2c1NC(=O)/C2=N\Nc1ccc(S(N)(=O)=O)cc1 | 3.84% | 1.06% | 5.61% | 0.89% | 1.16% | 2.62% | 3.24% | 3.97% | 8.42% | 3.71% | 7.38% | 1.24% | 4.95% | 2.16% | 1.3% | 1.94% | 4.49% | 2.25% | 0.43% | 2.41%
6 | Nc1ncc(-c2cccc(S(N)(=O)=O)c2)c2scc(-c3ccc(F)c(Cl)c3)c12 | 0.34% | 2.01% | 3.66% | -0.65% | 0.74% | 3.42% | 2.46% | 3.06% | 4.87% | 2.78% | 3.65% | 0.64% | 3.02% | 1.4% | 4.49% | 2.92% | 20.5% | 6.27% | 7.98% | 3.4%
